Assay outcomes: PubChem, Broad Institute
miR-122 inh: activators of miR-122 sensor in Huh7 cells. 340,000 compounds, 0.14% hits. AID 623901. activation, % at 12.5 µM. Huh7 psiCHECK-miR122 Renilla luciferase sensor, 48 h;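 active = mean activation of 30% or more, with every replicate also reaching 30%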;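 note: 0% = median of neutral control wells and 100% = median of positive control wells; higher luciferase signal means stronger suppression of miR-122 activity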
* = called active by the depositor. A selection follows.

Results for C[C@@H]1CN([C@H](C)CO)C(=O)c2cc(C#Cc3cccc(F)c3)cnc2O[C@H]1CN(C)C(=O)C1CC1 ?
miR-122 inh: -4.4

What do the screens show for `O=C(Cn1c(=O)c2ccccc2n(CC(=O)N2CCCCC2)c1=O)N1CCCCC1`?
miR-122 inh: 59.9*

Results for Cc1ccc(S(=O)(=O)N(C)C[C@H]2Oc3cc(-c4cccc(F)c4)ccc3S(=O)(=O)N([C@@H](C)CO)C[C@H]2C)cc1 ?
miR-122 inh: -4.2

Results for COc1ccc(NC(=O)Nc2ccc3c(c2)C(=O)N([C@@H](C)CO)C[C@H](C)[C@H](CN(C)Cc2ccc(C(F)(F)F)cc2)O3)cc1 ?
miR-122 inh: -149.5

What do the screens show for `C=CCNC(=O)c1ccccc1NC(=O)c1ccc(Cl)c(S(=O)(=O)Nc2cc(C)ccc2C)c1`?
miR-122 inh: -102.3

How did CC(C)CC#Cc1cnc2c(c1)C(=O)N([C@H](C)CO)C[C@H](C)[C@@H](CN(C)C(=O)Nc1cc(F)ccc1F)O2 do in these assays?
miR-122 inh: 9.8

How did C/C=C/c1ccc2c(c1)O[C@H](CN(C)Cc1ccccc1)[C@@H](C)CN([C@@H](C)CO)S2(=O)=O do in these assays?
miR-122 inh: -8.5

Results for CCC(=O)N1C[C@H](C)[C@@H](OC)CN(C)C(=O)c2ccc(NS(C)(=O)=O)cc2OC[C@@H]1C ?
miR-122 inh: 1.0

What do the screens show for `CO[C@@H]1CN(C)C(=O)c2cc(NC(C)=O)ccc2OC[C@@H](C)N(C(=O)c2ccccc2)C[C@@H]1C`?
miR-122 inh: -3.2

Results for C[C@@H]1CN([C@H](C)CO)S(=O)(=O)c2ccc(C#Cc3ccncc3)cc2O[C@@H]1CN(C)C(=O)c1ccncc1 ?
miR-122 inh: 15.4

What do the screens show for `C[C@H]1CN([C@@H](C)CO)C(=O)c2cc(C#CC3(O)CCCC3)cnc2O[C@@H]1CN(C)Cc1ccncc1`?
miR-122 inh: 2.3

Results for C[C@@H]1CN([C@H](C)CO)S(=O)(=O)c2ccc(C#Cc3ccncc3)cc2O[C@H]1CN(C)C(=O)C1CCCCC1 ?
miR-122 inh: -32.5

How did COCC#Cc1ccc2c(c1)O[C@@H](CN(C)Cc1cncnc1)[C@@H](C)CN([C@@H](C)CO)S2(=O)=O do in these assays?
miR-122 inh: -3.6

Results for CCC(=O)Nc1ccc2c(c1)OC[C@H](C)N(Cc1ccccc1F)C[C@@H](C)[C@@H](OC)CN(C)C2=O ?
miR-122 inh: -3.6

How did C/C=C/c1ccc2c(c1)O[C@@H](CN(C)CCC)[C@@H](C)CN([C@H](C)CO)S2(=O)=O do in these assays?
miR-122 inh: 2.4

How did C[C@H]1CN([C@@H](C)CO)C(=O)c2cc(-c3cccnc3)cnc2O[C@H]1CN(C)C(=O)Nc1ccc(F)cc1 do in these assays?
miR-122 inh: 6.3

How did C[C@@H]1CN([C@H](C)CO)C(=O)c2cc(C#CC3(O)CCCC3)cnc2O[C@H]1CN(C)C(=O)Cc1ccccc1 do in these assays?
miR-122 inh: -1.4

What do the screens show for `Cc1ccc(S(=O)(=O)N(C)C[C@@H]2Oc3cc(-c4cccc(F)c4)ccc3S(=O)(=O)N([C@@H](C)CO)C[C@@H]2C)cc1`?
miR-122 inh: 7.7

Results for CCCN(C)C[C@H]1Oc2cc(Br)ccc2S(=O)(=O)N([C@H](C)CO)C[C@H]1C ?
miR-122 inh: -1.2

How did CC(=O)N(C)C[C@H]1Oc2cc(C#CC3CCCCC3)ccc2S(=O)(=O)N([C@H](C)CO)C[C@@H]1C do in these assays?
miR-122 inh: -19.6

What do the screens show for `COc1ccc(NS(=O)(=O)c2cc(C)ccc2C)cc1`?
miR-122 inh: -538.6

How did C[C@H](CO)N1C[C@H](C)[C@@H](CN(C)Cc2ccccc2C(=O)O)Oc2cc(-c3ccccc3)ccc2S1(=O)=O do in these assays?
miR-122 inh: -27.7

Results for O=C(COC(=O)Cc1ccc(S(=O)(=O)N2CCOCC2)s1)Nc1ccc2c(c1)OCO2 ?
miR-122 inh: 31.4*

How did CC(C)(CNC(=S)NCCc1ccccc1)CNC(=S)NCCc1ccccc1 do in these assays?
miR-122 inh: -279.8

How did CN1C(=O)c2cc(NC(=O)Cc3ccccc3)ccc2OC[C@@H]2O[C@H](CC(=O)NC3CCC3)CC[C@@H]21 do in these assays?
miR-122 inh: -125.0

Results for CC(C)CC#Cc1ccc2c(c1)O[C@@H](CN(C)C(=O)NC1CCCC1)[C@H](C)CN([C@@H](C)CO)S2(=O)=O ?
miR-122 inh: -15.4

How did C[C@@H]1CN([C@@H](C)CO)C(=O)c2cc(C#Cc3ccccc3)cnc2O[C@@H]1CN(C)C(=O)c1ccccn1 do in these assays?
miR-122 inh: 1.8

What do the screens show for `CNC[C@H]1Oc2ncc(-c3ccc(C#N)cc3)cc2C(=O)N([C@@H](C)CO)C[C@H]1C`?
miR-122 inh: 0.4

How did C[C@@H]1CN([C@@H](C)CO)S(=O)(=O)c2ccc(C#Cc3cccc(F)c3)cc2O[C@H]1CN(C)C(=O)CN1CCOCC1 do in these assays?
miR-122 inh: -2.1

What do the screens show for `COc1ccc(-c2cnc3c(c2)C(=O)N([C@H](C)CO)C[C@@H](C)[C@@H](CN(C)C(=O)Cc2ccccc2)O3)cc1`?
miR-122 inh: 0.4

How did CCC(=O)N(C)C[C@@H]1Oc2ncc(-c3cccc(OC)c3)cc2C(=O)N([C@H](C)CO)C[C@@H]1C do in these assays?
miR-122 inh: -28.7

How did C[C@H]1CN([C@@H](C)CO)C(=O)c2cc(-c3cccnc3)cnc2O[C@@H]1CN(C)C(=O)Nc1ccc(F)cc1 do in these assays?
miR-122 inh: 8.6

What do the screens show for `C[C@@H]1CN([C@@H](C)CO)C(=O)c2cc(Br)cnc2O[C@H]1CN(C)Cc1cccc(F)c1`?
miR-122 inh: 3.5

How did C[C@@H]1CN([C@H](C)CO)C(=O)c2cc(-c3cncnc3)cnc2O[C@H]1CN(C)Cc1ccc(Oc2ccccc2)cc1 do in these assays?
miR-122 inh: 38.5*

How did Cc1ccc(C)c(S(=O)(=O)NCCCc2ccccc2)c1 do in these assays?
miR-122 inh: -92.7

What do the screens show for `C[C@H](CO)N1C[C@H](C)[C@@H](CN(C)CC2CCCCC2)Oc2c(NS(=O)(=O)c3cccs3)cccc2C1=O`?
miR-122 inh: 33.2*

How did C[C@@H](O)C#Cc1ccc2c(c1)O[C@H](CN(C)Cc1cncnc1)[C@@H](C)CN([C@@H](C)CO)S2(=O)=O do in these assays?
miR-122 inh: -0.1

What do the screens show for `C[C@@H]1CN([C@H](C)CO)S(=O)(=O)c2ccc(C#C[C@@H](C)O)cc2O[C@@H]1CN(C)Cc1cccnc1`?
miR-122 inh: -3.4

Results for C[C@H](O)C#Cc1ccc2c(c1)O[C@@H](CN(C)C(=O)c1ccncc1)[C@H](C)CN([C@@H](C)CO)S2(=O)=O ?
miR-122 inh: -2.8

Results for C[C@H](CO)N1C[C@H](C)[C@@H](CN(C)C(=O)c2ccccn2)Oc2cc(C#CCC3CCCC3)ccc2S1(=O)=O ?
miR-122 inh: -45.8

What do the screens show for `C[C@@H]1CN([C@H](C)CO)C(=O)Cc2cc(N(C)C)ccc2O[C@@H]1CN(C)Cc1ccc(C(=O)Nc2ccccc2N)cc1`?
miR-122 inh: -130.4

What do the screens show for `C[C@H](O)C#Cc1cnc2c(c1)C(=O)N([C@H](C)CO)C[C@@H](C)[C@@H](CN(C)C(=O)CN(C)C)O2`?
miR-122 inh: 3.1

Results for C[C@@H]1CN([C@@H](C)CO)S(=O)(=O)c2ccc(C#Cc3ccccn3)cc2O[C@H]1CN(C)Cc1ccc(F)cc1 ?
miR-122 inh: 1.0

How did C[C@H](CO)N1C[C@H](C)[C@H](CN(C)C(=O)CC2CC2)Oc2cc(C#CCC3CCCC3)ccc2S1(=O)=O do in these assays?
miR-122 inh: -6.1

How did C[C@H](CO)N1C[C@H](C)[C@@H](CN(C)CC2CCCCC2)Oc2c(NC(=O)c3ccncc3)cccc2C1=O do in these assays?
miR-122 inh: -127.2
